# Source: PubChem BioAssay (Tox21)
# Several values for one entry are separate records, joined by “and”; a condition that tells them apart may be missing. Equal values may be shown once. Values without a mark were called inactive. Results filed as inconclusive are left out. A call without a number means that no potency is given here. Activity calls are given as the source filed them. Unless noted, the call rests on the fitted dose curve; in most records, active means well fitted curve in the direction sought with a large enough effect in the repeat runs; inconclusive means weak or mixed curves; inactive means no such curve, though single readings can be large; an effect the other way counts as inactive or inconclusive.
# What was measured:
# [1] = target: Thyrotropin receptor (Homo sapiens) (UniProt P16473); assay: qHTS assay to identify small molecule agonists of the thyroid stimulating hormone receptor (TSHR) signaling pathway (AID 1224843; calls by dose curve; further: nearly all actives have a fitted effect of over 45% in size; further: potency means the concentration at half of the fitted maximal effect)
# Chain of Thyrotropin receptor (Homo sapiens) (P16473 whole entry, looked up): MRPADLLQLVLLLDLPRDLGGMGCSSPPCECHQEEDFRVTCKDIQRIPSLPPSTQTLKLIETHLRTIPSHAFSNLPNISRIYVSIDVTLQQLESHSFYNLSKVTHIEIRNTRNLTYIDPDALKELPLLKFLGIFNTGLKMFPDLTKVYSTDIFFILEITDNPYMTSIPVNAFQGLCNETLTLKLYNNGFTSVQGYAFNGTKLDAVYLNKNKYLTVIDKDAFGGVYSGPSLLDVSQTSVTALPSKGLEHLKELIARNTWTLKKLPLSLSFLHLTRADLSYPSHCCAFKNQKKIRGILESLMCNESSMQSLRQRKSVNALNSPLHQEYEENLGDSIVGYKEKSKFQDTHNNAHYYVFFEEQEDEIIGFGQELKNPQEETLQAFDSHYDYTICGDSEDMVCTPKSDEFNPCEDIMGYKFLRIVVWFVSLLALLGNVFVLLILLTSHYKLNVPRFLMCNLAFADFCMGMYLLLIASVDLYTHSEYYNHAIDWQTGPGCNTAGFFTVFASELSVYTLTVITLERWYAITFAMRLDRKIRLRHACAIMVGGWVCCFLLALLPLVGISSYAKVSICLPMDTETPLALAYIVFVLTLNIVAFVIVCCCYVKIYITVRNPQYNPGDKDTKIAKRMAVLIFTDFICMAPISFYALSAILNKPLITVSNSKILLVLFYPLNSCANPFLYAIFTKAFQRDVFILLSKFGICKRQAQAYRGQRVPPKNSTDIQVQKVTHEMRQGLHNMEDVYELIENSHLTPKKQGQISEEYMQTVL
# Method in brief: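 Cell line HEK293 with TSHR; density 800/well. Exposure 30 min RT. Readout HTRF cAMP (cAMP-d2/anti-cAMP-cryptate), 1 h RT before reading.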
# [2] = qHTS assay to identify small molecule agonists of the hypoxia (HIF-1) signaling pathway - cell viability counter screen (AID 1224844; calls by dose curve; further: nearly all actives have a fitted effect of over 50% in size; further: potency means the concentration at half of the fitted maximal effect)
# Method in brief: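 HRE-bla ME-180 cells in medium with 0.5% dialyzed FBS were preincubated 5 hrs at 37C, exposed to compounds for 17 hrs, then viability was read as CellTiter-Glo luminescence after 30 min at room temperature, in the reporter wells.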
# [3] = qHTS assay to identify small molecule agonists of the hypoxia (HIF-1) signaling pathway (AID 1224846; active means well fitted activation curve with a large enough effect in the signal ratio in the repeat runs, not every such curve was filed as active; the % refers to the signal ratio)
# Method in brief: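 HRE-bla ME-180 cells (beta-lactamase reporter under hypoxia response element) were plated at 2,000 cells/well in medium with 0.5% dialyzed FBS, rested 5 hrs, then given compounds in DMSO for 17 hrs at 37C, 5% CO2. Reporter induction was read with CCF4-AM FRET substrate.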
# [4] = qHTS RealTime-Glo MT Cell Viability Assay in HepG2 cells - 24 hour (AID 1224867); further: nearly all actives have a fitted effect of over 50% in size
# Method in brief: (§1)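 Compound treatment began 5 h after plating HepG2 cells (600/well) with NanoLuc luciferase and prosubstrate. Plates stayed at 37 C for 40 h; luminescence was captured at six time points, 0 h through 40 h.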
# [5] = qHTS RealTime-Glo MT Cell Viability Assay in HEK293 cells - 32 hour (AID 1224868); further: nearly all actives have a fitted effect of over 50% in size; further: potency means the concentration at half of the fitted maximal effect
# Method in brief: (§2)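 Quantitative high-throughput screen of the Tox21 10K library in HEK293: cells and RealTime-Glo reagents plated together, compound added at 5 h, luminescence monitored through 40 h at 37 C.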
# [6] = A CellTox Green Cytotoxicity Assay to monitor cytotoxicity in HEK293 cells - 0 hour (AID 1224869); further: nearly all actives have a fitted effect of over 50% in size
# Method in brief: (§3)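 HEK293 cells premixed with CellTox Green dye were seeded at 600 cells/well and left 5 h at 37 C/5% CO2 before pin transfer of 23 nL compound in DMSO. Fluorescence from dye bound to dead-cell DNA was read during 40 h treatment.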
# [7] = qHTS RealTime-Glo MT Cell Viability Assay in HepG2 cells - 40 hour (AID 1224870); further: nearly all actives have a fitted effect of over 50% in size
# Method in brief: (§4)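 HepG2 cells mixed with RealTime-Glo MT reagents (NanoLuc plus cell-permeant prosubstrate) were seeded at 600 cells/well, incubated 5 h at 37 C/5% CO2, then pinned with compounds in DMSO; nonlytic luminescence tracked viability during 40 h treatment.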
# [8] = qHTS RealTime-Glo MT Cell Viability Assay in HepG2 cells - 8 hour (AID 1224873); further: nearly all actives have a fitted effect of over 55% in size
# Method in brief: as §4
# [9] = qHTS RealTime-Glo MT Cell Viability Assay in HEK293 cells - 40 hour (AID 1224874); conditions: RealTime-Glo luminescence; max response: hits give low values; further: nearly all actives have a fitted effect of over 50% in size; further: potency means the concentration at half of the fitted maximal effect
# Method in brief: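 HEK293 cells mixed with RealTime-Glo reagents (NanoLuc plus cell-permeant prosubstrate) at 600 cells/well, preincubated 5 h at 37 C/5% CO2, then given 23 nL compound in DMSO. Nonlytic luminescence from viable cells was read at 0, 8, 16, 24, 32 and 40 h.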
# [10] = A CellTox Green Cytotoxicity Assay to monitor cytotoxicity in HEK293 cells - 24 hour (AID 1224875); further: nearly all actives have a fitted effect of over 45% in size
# Method in brief: as §3
# [11] = A CellTox Green Cytotoxicity Assay to monitor cytotoxicity in HepG2 cells - 16 hour (AID 1224876); further: nearly all actives have a fitted effect of over 45% in size
# Method in brief: (§5)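 HepG2 cells were seeded together with the CellTox Green dye at 600 cells/well, left 5 h at 37 C/5% CO2, then given compounds in DMSO. Fluorescence from dye bound to dead-cell DNA was read repeatedly over 40 h of treatment at 37 C.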
# [12] = qHTS RealTime-Glo MT Cell Viability Assay in HepG2 cells - 32 hour (AID 1224877); further: nearly all actives have a fitted effect of over 55% in size
# Method in brief: as §1
# [13] = A CellTox Green Cytotoxicity Assay to monitor cytotoxicity in HepG2 cells - 24 hour (AID 1224878); further: nearly all actives have a fitted effect of over 45% in size
# Method in brief: as §5
# [14] = A CellTox Green Cytotoxicity Assay to monitor cytotoxicity in HepG2 cells - 40 hour (AID 1224879); further: nearly all actives have a fitted effect of over 40% in size; further: potency means the concentration at half of the fitted maximal effect
# Method in brief: as §5
# [15] = qHTS assay to identify small molecule antagonists of the estrogen related receptor (ERR) signaling pathway from Tox21 library (AID 1224848); further: nearly all actives have a fitted effect of over 50% in size; further: potency means the concentration at half of the fitted maximal effect
# Method in brief: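 Screening used an ERR reporter line supplied by NTP, exposed for 18 h at 37 C to library compounds delivered in DMSO. Signal was luciferase luminescence developed with ONE-Glo at room temperature for 30 min.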
# [16] = qHTS assay to identify small molecule agonists of the estrogen related receptor (ERR) signaling pathway from Tox21 library (AID 1224849; calls by dose curve; further: nearly all actives have a fitted effect of over 15% in size); conditions: ERR reporter cell line, ONE-Glo luciferase, 18 h; at 92.4 µM (top of the series) unless noted
# Method in brief: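 ERR reporter cell line (NTP) seeded, rested 6 h at 37 C/5% CO2, then pinned with Tox21 compounds in DMSO. After 18 h at 37 C, ONE-Glo luciferase luminescence was read following 30 min at room temperature.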
# [17] = A CellTox Green Cytotoxicity Assay to monitor cytotoxicity in HEK293 cells - 40 hour (AID 1224871); further: nearly all actives have a fitted effect of over 45% in size
# Method in brief: as §3
# [18] = qHTS assay to identify small molecule agonists of H2AX - cell viability counter screen (AID 1224847; calls by dose curve; further: nearly all actives have a fitted effect of over 30% in size; further: potency means the concentration at half of the fitted maximal effect)
# Method in brief: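 For this counter screen, overnight-attached CHO-K1 cells received test compounds (15 concentrations, 0.76% DMSO final); 3 hr later at 37C, CellTiter-Glo reagent was added and luminescence recorded after 30 min at room temperature.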
# [19] = qHTS RealTime-Glo MT Cell Viability Assay in HEK293 cells - 16 hour (AID 1224872)
# Method in brief: as §2
# [20] = qHTS assay to identify small molecule agonists of H2AX (AID 1224845; active means well fitted activation curve with a large enough effect in the signal ratio in the repeat runs, not every such curve was filed as active; the % refers to the signal ratio)
# Method in brief: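 Wild-type CHO-K1 cells plated overnight, then exposed 3 hr at 37C to compounds at 15 concentrations (0.76% DMSO). Lysed, then HTRF anti-pH2AX(S139)-cryptate/anti-H2AX-d2 detection after 24 hr at room temperature; emissions 665 and 620 nm.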
smiles,measurement,setting,value
Nc1ncnc2c1ncn2[C@H]1CC[C@@H](CO)O1,Potency,[1],inactive
same,Potency,[2],inactive
same,outcome,[3],inactive
same,Potency,[4],inactive
same,Potency,[5],inactive
same,Potency,[6],inactive
same,Potency,[7],inactive
same,Potency,[8],inactive
same,max response,[9],18.9%
same,Potency,[10],inactive
same,Potency,[11],inactive
same,Potency,[12],inactive
same,Potency,[13],inactive
same,Potency,[14],inactive
O=c1c(O)c(-c2ccc(O)cc2)oc2cc(O)cc(O)c12,Potency,[1],inactive
same,Potency,[2],inactive
same,Potency,[15],inactive
same,"activity change, positive = activation",[16],4.05% [at 42.5 µM]
same,Potency,[4],inactive
same,Potency,[5],inactive
same,Potency,[6],inactive
same,Potency,[7],inactive
same,Potency,[17],inactive
same,Potency,[8],inactive
same,Potency,[10],inactive
same,Potency,[11],inactive
same,Potency,[12],inactive
same,Potency,[13],inactive
same,Potency,[14],inactive
COC(=O)CS,Potency,[1],inactive
same,Potency,[2],inactive
same,outcome,[3],inactive
same,Potency,[18],inactive
same,Potency,[4],inactive
same,Potency,[5],inactive
same,Potency,[6],inactive
same,Potency,[7],inactive
same,Potency,[17],inactive
same,Potency,[19],inactive
same,Potency,[8],inactive
same,max response,[9],0.933%
same,Potency,[10],inactive
same,Potency,[11],inactive
same,Potency,[12],inactive
same,Potency,[13],inactive
same,Potency,[14],inactive
CC(C)c1nc(CN(C)C(=O)N[C@H](C(=O)N[C@@H](Cc2ccccc2)C[C@H](O)[C@H](Cc2ccccc2)NC(=O)OCc2cncs2)C(C)C)cs1,Potency,[1],inactive
same,Potency,[2],9.52 µM (active)
same,outcome,[3],inactive
same,Potency,[15],21.1 µM (active)
same,"activity change, positive = activation",[16],-41.1% [at 42.5 µM]
same,Potency,[4],inactive
same,Potency,[5],21.3 µM (active)
same,Potency,[7],inactive
same,Potency,[8],inactive
same,Potency,[9],21.3 µM (active)
same,Potency,[11],inactive
same,Potency,[12],inactive
same,Potency,[13],inactive
same,Potency,[14],21.3 µM (active)
CC=C(Cl)Cl,Potency,[1],inactive
same,Potency,[2],inactive
same,outcome,[3],inactive
same,Potency,[18],inactive
same,Potency,[4],inactive
same,Potency,[5],inactive
same,Potency,[7],inactive
same,Potency,[17],inactive
same,Potency,[19],inactive
same,Potency,[8],inactive
same,max response,[9],12.6%
same,Potency,[12],inactive
same,Potency,[13],inactive
same,Potency,[14],inactive
C[C@@H]1CC(=O)NN=C1c1ccc(NN=C(C#N)C#N)cc1,Potency,[1],0.841 µM (active)
same,Potency,[2],inactive
same,Potency,[15],13.3 µM (active)
same,"activity change, positive = activation",[16],-30.7% [at 42.5 µM] and -38.2% [at 42.5 µM]
same,Potency,[6],inactive
same,Potency,[17],inactive
same,Potency,[8],inactive
same,Potency,[10],inactive
same,Potency,[13],inactive
same,Potency,[14],15.1 µM (active) and 13.4 µM (active)
OCCOCC#CCOCCO,Potency,[1],inactive
same,Potency,[2],inactive
same,outcome,[3],inactive
same,Potency,[18],inactive
same,Potency,[4],inactive
same,Potency,[5],inactive
same,Potency,[7],inactive
same,Potency,[17],inactive
same,Potency,[8],inactive
same,max response,[9],7.98%
same,Potency,[10],inactive
same,Potency,[11],inactive
same,Potency,[12],inactive
same,Potency,[13],inactive
same,Potency,[14],inactive
COc1ccccc1N1CCN(CC(O)COc2cccc3ccccc23)CC1 (stereo not drawn),Potency,[1],inactive
same,Potency,[20],inactive
same,Potency,[18],49.2 µM (active)
same,Potency,[5],26.8 µM (active)
same,Potency,[6],inactive
same,Potency,[17],inactive
same,Potency,[8],inactive
same,Potency,[10],inactive
same,Potency,[14],30.1 µM (active)
